± gives the standard deviation of the averaged measurements.
Tests used:
Test in all cases: promoter activity interaction Z-score (Lux/OD deviation from empty-vector control); higher = stronger promoter induction by the compound
[1] = system: E. coli BW25113 acrABp lux reporter
Procedure, shortened: (§1)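 Four 1:2 dilutions of each compound were tested in biological duplicates on E. coli BW25113 carrying low-copy luxCDABE promoter reporters, either wild type or deleted for one of three genes. Cultures of 40 µl LB Lennox in 384-well plates were kept at 37°C and read for OD600 and luminescence every 30 min for 12 h. Integration windows were 0–8 h for wild type and 1–9 h for deletion strains, and wells under 10% of the median growth value were discarded. The score is a Z-transformed residual of growth-normalised luminescence relative to a control fit.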

[2] = system: E. coli BW25113 micFp lux reporter
Procedure, shortened: as §1

[3] = system: E. coli BW25113 ompFp lux reporter
Procedure, shortened: as §1

[4] = system: E. coli BW25113 robp lux reporter
Procedure, shortened: as §1

[5] = system: E. coli BW25113 soxSp lux reporter
Procedure, shortened: as §1

[6] = system: E. coli BW25113 tolCp lux reporter
Procedure, shortened: as §1

[7] = 21 µg/ml, genetic background: wild type
[8] = 21 µg/ml, genetic background: ΔmarA
[9] = 21 µg/ml, genetic background: Δrob
[10] = 21 µg/ml, genetic background: ΔsoxS
[11] = 42 µg/ml, genetic background: wild type
[12] = 42 µg/ml, genetic background: ΔmarA
[13] = 42 µg/ml, genetic background: Δrob
[14] = 42 µg/ml, genetic background: ΔsoxS
[15] = 84.1 µg/ml, genetic background: wild type
[16] = 84.1 µg/ml, genetic background: ΔmarA
[17] = 84.1 µg/ml, genetic background: Δrob
[18] = 84.1 µg/ml, genetic background: ΔsoxS
[19] = 168.2 µg/ml, genetic background: wild type
[20] = 168.2 µg/ml, genetic background: ΔmarA
[21] = 168.2 µg/ml, genetic background: Δrob
[22] = 168.2 µg/ml, genetic background: ΔsoxS

Question: For `COc1ccc2cc3[n+](cc2c1OC)CCc1cc2c(cc1-3)OCO2` [Berberine], which “promoter activity interaction Z-score” value [1, 7] is on record?
Answer: Its value is 0.0236 ± 0.072.

Question: What about the “promoter activity interaction Z-score” value [1, 8] of the same compound?
Answer: The value was -0.475 ± 0.1.

Question: What about the “promoter activity interaction Z-score” value [1, 9] of the same compound?
Answer: Its value is -0.306 ± 0.009.

Question: What about the “promoter activity interaction Z-score” value [1, 10] of the same compound?
Answer: The value was 0.123 ± 0.39.

Question: What about the “promoter activity interaction Z-score” value [1, 11] of the same compound?
Answer: Its value is -0.0191 ± 0.052.

Question: What about the “promoter activity interaction Z-score” value [1, 12] of the same compound?
Answer: The value was -0.27 ± 0.38.

Question: And the “promoter activity interaction Z-score” value [1, 13]?
Answer: The value was -0.196 ± 0.1.

Question: And the “promoter activity interaction Z-score” value [1, 14]?
Answer: The value was 0.128 ± 0.55.

Question: What about the “promoter activity interaction Z-score” value [1, 15] of the same compound?
Answer: Its value is -0.175 ± 0.13.

Question: What about the “promoter activity interaction Z-score” value [1, 16] of the same compound?
Answer: Its value is -0.268 ± 0.47.

Question: And the “promoter activity interaction Z-score” value [1, 17]?
Answer: The value was -0.263 ± 0.31.

Question: What about the “promoter activity interaction Z-score” value [1, 18] of the same compound?
Answer: The value was 0.253 ± 1.1.

Question: And the “promoter activity interaction Z-score” value [1, 19]?
Answer: The value was -0.0717 ± 0.13.

Question: And the “promoter activity interaction Z-score” value [1, 20]?
Answer: The value was -1.16 ± 0.13.

Question: What about the “promoter activity interaction Z-score” value [1, 21] of the same compound?
Answer: Its value is -0.157 ± 0.19.

Question: What about the “promoter activity interaction Z-score” value [1, 22] of the same compound?
Answer: The value was 0.745 ± 1.3.

Question: And the “promoter activity interaction Z-score” value [2, 7]?
Answer: Its value is -0.242 ± 0.064.

Question: What about the “promoter activity interaction Z-score” value [2, 8] of the same compound?
Answer: The value was 0.146 ± 0.14.

Question: What about the “promoter activity interaction Z-score” value [2, 9] of the same compound?
Answer: Its value is -0.0671 ± 0.15.

Question: What about the “promoter activity interaction Z-score” value [2, 10] of the same compound?
Answer: Its value is -0.125 ± 0.15.

Question: What about the “promoter activity interaction Z-score” value [2, 11] of the same compound?
Answer: Its value is 0.0805 ± 0.15.

Question: What about the “promoter activity interaction Z-score” value [2, 12] of the same compound?
Answer: Its value is 0.226 ± 0.014.

Question: What about the “promoter activity interaction Z-score” value [2, 13] of the same compound?
Answer: The value was 0.0807 ± 0.046.

Question: What about the “promoter activity interaction Z-score” value [2, 14] of the same compound?
Answer: Its value is 0.68 ± 0.077.

Question: And the “promoter activity interaction Z-score” value [2, 15]?
Answer: The value was 0.36 ± 0.12.

Question: And the “promoter activity interaction Z-score” value [2, 16]?
Answer: Its value is 0.426 ± 0.11.

Question: What about the “promoter activity interaction Z-score” value [2, 17] of the same compound?
Answer: The value was 0.14 ± 0.12.

Question: What about the “promoter activity interaction Z-score” value [2, 18] of the same compound?
Answer: The value was 0.7 ± 0.18.

Question: What about the “promoter activity interaction Z-score” value [2, 19] of the same compound?
Answer: Its value is 0.445 ± 0.051.

Question: What about the “promoter activity interaction Z-score” value [2, 20] of the same compound?
Answer: The value was 0.425 ± 0.057.

Question: What about the “promoter activity interaction Z-score” value [2, 21] of the same compound?
Answer: The value was 0.095 ± 0.17.

Question: What about the “promoter activity interaction Z-score” value [2, 22] of the same compound?
Answer: The value was 2.075 ± 0.006.

Question: And the “promoter activity interaction Z-score” value [3, 7]?
Answer: The value was -0.331 ± 0.05.

Question: And the “promoter activity interaction Z-score” value [3, 8]?
Answer: The value was -0.189 ± 0.11.

Question: What about the “promoter activity interaction Z-score” value [3, 9] of the same compound?
Answer: Its value is -0.392 ± 0.37.

Question: And the “promoter activity interaction Z-score” value [3, 10]?
Answer: The value was -0.128 ± 0.0057.

Question: What about the “promoter activity interaction Z-score” value [3, 11] of the same compound?
Answer: Its value is -0.202 ± 0.02.

Question: And the “promoter activity interaction Z-score” value [3, 12]?
Answer: The value was -0.182 ± 0.032.

Question: What about the “promoter activity interaction Z-score” value [3, 13] of the same compound?
Answer: Its value is 0.159 ± 0.48.

Question: And the “promoter activity interaction Z-score” value [3, 14]?
Answer: Its value is -0.184 ± 0.26.

Question: And the “promoter activity interaction Z-score” value [3, 15]?
Answer: Its value is -0.592 ± 0.13.

Question: What about the “promoter activity interaction Z-score” value [3, 16] of the same compound?
Answer: The value was 0.181 ± 0.27.

Question: And the “promoter activity interaction Z-score” value [3, 17]?
Answer: The value was -0.302 ± 0.21.

Question: What about the “promoter activity interaction Z-score” value [3, 18] of the same compound?
Answer: The value was 0.222 ± 0.86.

Question: What about the “promoter activity interaction Z-score” value [3, 19] of the same compound?
Answer: The value was -0.265 ± 0.1.

Question: What about the “promoter activity interaction Z-score” value [3, 20] of the same compound?
Answer: The value was -0.655 ± 0.28.

Question: What about the “promoter activity interaction Z-score” value [3, 21] of the same compound?
Answer: Its value is -0.0984 ± 0.32.

Question: What about the “promoter activity interaction Z-score” value [3, 22] of the same compound?
Answer: Its value is 0.615 ± 1.2.

Question: What about the “promoter activity interaction Z-score” value [4, 7] of the same compound?
Answer: Its value is -0.384 ± 0.27.

Question: And the “promoter activity interaction Z-score” value [4, 8]?
Answer: Its value is -0.668 ± 0.061.

Question: What about the “promoter activity interaction Z-score” value [4, 9] of the same compound?
Answer: The value was -0.229 ± 0.035.

Question: And the “promoter activity interaction Z-score” value [4, 10]?
Answer: The value was 1.02 ± 0.67.

Question: And the “promoter activity interaction Z-score” value [4, 11]?
Answer: Its value is -0.378 ± 0.14.

Question: What about the “promoter activity interaction Z-score” value [4, 12] of the same compound?
Answer: The value was -0.587 ± 0.51.

Question: And the “promoter activity interaction Z-score” value [4, 13]?
Answer: Its value is -0.855 ± 0.25.

Question: And the “promoter activity interaction Z-score” value [4, 14]?
Answer: The value was -0.0756 ± 0.39.

Question: What about the “promoter activity interaction Z-score” value [4, 15] of the same compound?
Answer: The value was -0.935 ± 0.66.

Question: What about the “promoter activity interaction Z-score” value [4, 16] of the same compound?
Answer: The value was -0.613 ± 0.14.

Question: And the “promoter activity interaction Z-score” value [4, 17]?
Answer: The value was -0.951 ± 0.11.

Question: What about the “promoter activity interaction Z-score” value [4, 18] of the same compound?
Answer: The value was -0.288 ± 0.24.

Question: What about the “promoter activity interaction Z-score” value [4, 19] of the same compound?
Answer: Its value is -0.906 ± 0.21.

Question: And the “promoter activity interaction Z-score” value [4, 20]?
Answer: The value was -1.18 ± 0.24.

Question: And the “promoter activity interaction Z-score” value [4, 21]?
Answer: The value was -0.88 ± 0.11.

Question: And the “promoter activity interaction Z-score” value [4, 22]?
Answer: Its value is -0.247 ± 0.37.

Question: And the “promoter activity interaction Z-score” value [5, 7]?
Answer: The value was 0.0121 ± 0.039.

Question: And the “promoter activity interaction Z-score” value [5, 8]?
Answer: Its value is 0.176 ± 0.081.

Question: And the “promoter activity interaction Z-score” value [5, 9]?
Answer: Its value is 0.152 ± 0.084.

Question: And the “promoter activity interaction Z-score” value [5, 10]?
Answer: The value was -0.0133 ± 0.085.

Question: And the “promoter activity interaction Z-score” value [5, 11]?
Answer: Its value is 0.0147 ± 0.0098.

Question: What about the “promoter activity interaction Z-score” value [5, 12] of the same compound?
Answer: Its value is 0.336 ± 0.2.

Question: What about the “promoter activity interaction Z-score” value [5, 13] of the same compound?
Answer: Its value is 0.0622 ± 0.0015.

Question: What about the “promoter activity interaction Z-score” value [5, 14] of the same compound?
Answer: The value was -0.227 ± 0.048.

Question: And the “promoter activity interaction Z-score” value [5, 15]?
Answer: Its value is -0.148 ± 0.0029.

Question: What about the “promoter activity interaction Z-score” value [5, 16] of the same compound?
Answer: Its value is 0.232 ± 0.064.

Question: What about the “promoter activity interaction Z-score” value [5, 17] of the same compound?
Answer: The value was 0.0295 ± 0.037.

Question: What about the “promoter activity interaction Z-score” value [5, 18] of the same compound?
Answer: The value was -0.359 ± 0.27.

Question: What about the “promoter activity interaction Z-score” value [5, 19] of the same compound?
Answer: Its value is -0.174 ± 0.033.

Question: And the “promoter activity interaction Z-score” value [5, 20]?
Answer: The value was 0.0364 ± 0.046.

Question: What about the “promoter activity interaction Z-score” value [5, 21] of the same compound?
Answer: The value was -0.0651 ± 0.054.

Question: What about the “promoter activity interaction Z-score” value [5, 22] of the same compound?
Answer: Its value is -0.426 ± 0.38.

Question: And the “promoter activity interaction Z-score” value [6, 7]?
Answer: The value was 0.227 ± 1.2.

Question: And the “promoter activity interaction Z-score” value [6, 8]?
Answer: Its value is 0.771 ± 0.18.

Question: And the “promoter activity interaction Z-score” value [6, 9]?
Answer: Its value is -0.361 ± 0.45.

Question: And the “promoter activity interaction Z-score” value [6, 10]?
Answer: The value was 0.909 ± 0.084.

Question: What about the “promoter activity interaction Z-score” value [6, 11] of the same compound?
Answer: The value was 0.235 ± 0.016.

Question: What about the “promoter activity interaction Z-score” value [6, 12] of the same compound?
Answer: The value was 1.1 ± 0.24.

Question: And the “promoter activity interaction Z-score” value [6, 13]?
Answer: The value was 0.305 ± 0.6.

Question: What about the “promoter activity interaction Z-score” value [6, 14] of the same compound?
Answer: The value was 0.638 ± 0.84.

Question: And the “promoter activity interaction Z-score” value [6, 15]?
Answer: The value was 0.735 ± 0.75.

Question: And the “promoter activity interaction Z-score” value [6, 16]?
Answer: The value was 0.534 ± 0.58.

Question: What about the “promoter activity interaction Z-score” value [6, 17] of the same compound?
Answer: The value was 0.496 ± 0.28.

Question: What about the “promoter activity interaction Z-score” value [6, 18] of the same compound?
Answer: The value was -0.159 ± 0.1.

Question: And the “promoter activity interaction Z-score” value [6, 19]?
Answer: The value was 0.2 ± 1.1.

Question: What about the “promoter activity interaction Z-score” value [6, 20] of the same compound?
Answer: Its value is -0.272 ± 1.3.

Question: What about the “promoter activity interaction Z-score” value [6, 21] of the same compound?
Answer: Its value is 0.279 ± 0.36.

Question: And the “promoter activity interaction Z-score” value [6, 22]?
Answer: Its value is 1.31 ± 0.19.

— the supplement of paper PMC12282887
